Bioassay records as filed in PubChem.
Hits are enriched below; roughly 3% of the tested compounds scored in any of these assays.
KAT2A inh: qHTS Assay for Inhibitors of GCN5L2; Histone acetyltransferase KAT2A (Homo sapiens), Q92830; GCN5L2 HAT assay, ThioGlo1 CoA-SH fluorescence; Potency, µM (doses to about 58.9 µM), for inactives: top-dose activity change, negative = inhibition, most hits filed as inhibitors; hit rate 0.21% among 390,000
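qHTS, 1536-well. 20nM enzyme, pH 7.5 HEPES/EDTA/Tween-20 buffer; 15 min compound preinc., RT. Start: 75uM H3(1-25), 70uM AcCoA, 50uM ThioGlo1. Read Ex340/Em540 at t=0 (autofluorescence flag) and t=20 min.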
PLK1 PBD inh: qHTS for Inhibitors of PLK1-PDB (polo-like kinase 1 - polo-box domain): Primary Screen; Plk1 PBD binding of FITC phosphopeptide, fluorescence polarization; hit rate 2.8% among 360,000; Serine/threonine-protein kinase PLK1 (Homo sapiens), P53350; Potency, µM, for inactives: max response, negative = inhibition, actives largely listed as inhibitors; AID 720504, 2013; further: series mostly up to about 57 µM; nearly all actives have a fitted effect of over 65% in size
Target sequence (P53350 whole entry, looked up, the tested form may be a part): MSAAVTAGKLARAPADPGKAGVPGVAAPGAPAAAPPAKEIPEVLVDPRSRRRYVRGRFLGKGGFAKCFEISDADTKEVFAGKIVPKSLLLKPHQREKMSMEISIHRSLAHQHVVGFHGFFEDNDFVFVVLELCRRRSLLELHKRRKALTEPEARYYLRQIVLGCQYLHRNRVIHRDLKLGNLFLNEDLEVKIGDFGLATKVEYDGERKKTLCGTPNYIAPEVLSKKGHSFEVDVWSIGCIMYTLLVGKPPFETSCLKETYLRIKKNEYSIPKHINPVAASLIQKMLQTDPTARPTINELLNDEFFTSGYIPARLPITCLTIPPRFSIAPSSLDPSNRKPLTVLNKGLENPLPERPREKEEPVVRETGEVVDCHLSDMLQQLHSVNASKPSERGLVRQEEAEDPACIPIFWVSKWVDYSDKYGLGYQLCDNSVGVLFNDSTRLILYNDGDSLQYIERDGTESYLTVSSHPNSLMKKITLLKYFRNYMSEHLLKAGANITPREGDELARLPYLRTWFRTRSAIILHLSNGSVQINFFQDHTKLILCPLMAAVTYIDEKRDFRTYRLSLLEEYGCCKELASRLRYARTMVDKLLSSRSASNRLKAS
VDR inh: Inhibitors of the vitamin D receptor (VDR): qHTS | Vitamin D3 receptor (Homo sapiens), P11473 | VDR-SRC2-3 peptide fluorescence polarization, 2 h | Potency, µM, for inactives: max response, negative = inhibition, hits mostly inhibitors | hit rate 0.93% among 400,000 | AID 504847, 2011
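Compounds are added to VDR with labelled SRC2-3 coactivator peptide and held 2 h at room temperature. Inhibition of the VDR–peptide interaction is then read as a change in fluorescence polarization.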
ALOX12 inh: Primary qHTS assay for inhibitors of human arachidonate 12S-lipoxygenase (ALOX12): Round 2. purified 12hLO, xylenol orange hydroperoxide absorbance. Polyunsaturated fatty acid lipoxygenase ALOX12 (Homo sapiens), P18054. hit rate 1.1% among 580,000. AID 1671190, 2021. Potency, µM (titrated, usually from 108 µM), without a hit: at the top dose activity change, negative = inhibition, hits mostly inhibitors
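Purified human 12hLO at 150 nM in 25 mM Hepes, 0.01% Triton X-100, pH 7.0, preincubated 15 min at room temperature with compound. Reaction started with 40 uM arachidonic acid, 30 min at room temperature. Hydroperoxide measured by Fe-xylenol orange, 573/405 nm absorbance ratio.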
* marks the source's active call; other numbers are inactive results; i = inactive; ? = inconclusive; · = not tested or not shown; ! = a repeat was not active; [ ] = dose if it differs, or a comment. The call rests on the fitted dose curve; in most records, active means well fitted curve in the direction sought with a large enough effect; inconclusive means small, poorly fitted or top-dose-only effect, or another doubt; inactive means no such curve, though single readings can be large; an effect the other way counts as inactive or inconclusive. On the % scale 0 is the no-effect control and ±100 the full control effect; potency means the concentration at half of the fitted maximal effect.

SMILES	KAT2A inh	PLK1 PBD inh	VDR inh	ALOX12 inh
COc1ccc(CCNc2ncnc3c2c(C)c(C)n3CCO)cc1OC	2.5%	26.7µM*	?	?
O=C(Nc1cc(S(=O)(=O)N2CCOCC2)ccc1O)c1ccc2c(c1)S(=O)(=O)c1ccccc1C2=O	3.0%	10.6µM*	?	-26.3%
Cc1cc(Cl)ccc1NC(=S)Nc1ccccn1	-5.9%	-29.0%	-9.1%	?
O=C(c1ccccc1)N1CCC(N2Cc3ccccc3C2=O)CC1	·	·	·	2.9%[6.33 µM]
O=C(NCCCn1ccnc1)/C(=C/c1ccccc1)NC(=O)c1ccccc1	-8.5%	23.8µM*	-1.8%	12.2%
Cc1ccc2c(c1)c(C)cc[n+]2Cc1ccccc1	-0.1%	-2.3%	8.1%	-6.4%
N/C(=N\NC(=O)c1cccs1)c1cc2cc(Cl)ccc2oc1=O	-0.7%	23.8µM*	-30.0%	?
CC1(C)CC(=O)C2=C(C1)OC(N)=C(C#N)[C@@H]2c1ccccc1[N+](=O)[O-]	-9.3%	?	-7.7%	-26.2%
Cc1c(C(=O)N2CCOCC2)c(S(=O)(=O)Nc2cccc(Br)c2)c(C)n1C	-9.1%	26.7µM*	-20.6%	32.7%
CC(=O)OC/C=C(C)/C=C/C=C(C)/C=C/C1=C(C)CCCC1(C)C	-33.8%	·	39.8µM*!	?
Cc1ccccc1C1C=C(c2ccccc2)OC(c2ccccc2)=C1C=O (stereo unspecified)	·	·	·	5.62µM*
CC1CCc2sc(C(=O)OCC(=O)N3CCC(c4ccccc4)=N3)cc2C1 (stereo unspecified)	·	·	·	21.0%
CCNc1ccc(Br)cc(C(=O)/C=C/c2ccc(Cl)cc2Cl)c1=O	-26.1%	?	79.4µM*	7.08µM*
O=C(c1c(F)c(F)c(F)c(F)c1F)N1CCc2ccccc21	·	23.8µM*	?	5.1%
COc1ccc(-c2nc(-c3ccccn3)ncc2S(C)(=O)=O)cc1	-6.9%	-6.5%	20.0%	6.1%
O=C(CNC(=O)c1ccco1)Nc1ccc(Cl)cc1	-25.1%	-9.1%	-7.2%	·
COc1cccc(-c2noc(CC3CCN(C(=O)c4ccc(N(C)C)cc4)CC3)n2)c1	·	·	·	45.8%
CSc1ccc(/C=C(/C#N)S(=O)(=O)c2ccc(C)cc2)cc1	·	·	·	-28.8%
CCOc1cc2c(cc1NC(=O)CCC(=O)c1ccc(C)cc1)OC(C)C2 (stereo unspecified)	·	·	·	4.47µM*
COC(=O)c1sccc1NC(=O)CN(C)NS(=O)(=O)c1ccc(Cl)cc1	-6.1%	-22.0%	-3.7%	?
Cc1ccc(C(=O)CSc2nnc(-c3ccco3)n2C)cc1	-2.8%	5.97µM*	50.1µM*	-15.8%
Cc1ccc(SCCNC(=S)Nc2cccc(Cl)c2C)cc1	·	·	·	31.6µM*
COCCN1C(=O)N[C@@H](c2cccc(C(F)(F)F)c2)C(C(=O)OC)=C1C	·	29.9µM*	?	·
COc1ccc(OC)c(Nc2nc(-c3ccc(C)cc3)nc3ccccc23)c1	25.1µM*	·	14.9%	-1.9%
CN(C)C(CNC(=O)CC1C=CCC1)c1cccs1 (stereo unspecified)	·	·	·	22.9%
SMILES	KAT2A inh	PLK1 PBD inh	VDR inh	ALOX12 inh
COC1=C(OC)C(=O)C(CCCCCCCCCCO)=C(C)C1=O	-10.7%	·	44.7µM*	217.6%
CCCc1n[nH]c(=S)n1Cc1ccco1	-6.3%	-21.0%	3.5%	-7.6%
NC(=O)C1CCCN(CCc2ccccc2)C1 (stereo unspecified)	?	-4.2%	10.1%	0.7%
CCC(C)SSC(C)CC (stereo unspecified)	·	·	·	14.9%[176 µM]
O=C(NCC1CC1)c1cnc(N2CCN(Cc3cccc(F)c3)C2=O)s1	·	·	·	21.4%
O=C1C2C3C=CC(CO)(O3)C2C(=O)N1c1ccccc1-c1ccccc1 (stereo unspecified)	?	7.52µM*	-100.4%	·
N=C1C(c2nc3ccccc3c(=O)[nH]2)=C(O)CN1c1cccc(Cl)c1Cl	·	·	·	-5.6%
O=C1CCCC2=C1C(c1ccccc1Cl)CC(=O)N2c1ccccc1F (stereo unspecified)	·	·	·	-4.4%
CC(=NCCc1ccccc1)C1=C(O)CSC1=O	-5.4%	11.9µM*	?	0.9%
COC(=O)c1ccc(C)c(NC(=O)CN(c2ccccc2)S(=O)(=O)N(C)C)c1	0.2%	21.2µM*	-18.8%	-0.8%
CCCCCCCCCCOC(=O)C[N+](C)(C)C/C=C(/C)Cl	-3.1%	29.9µM*	-25.0%	-13.5%
NNc1ccc(Cl)c(C(=O)O)c1	-4.3%	29.9µM*	-28.3%	-4.1%
COc1ccc(-c2csc(NC(=O)CSc3n[nH]c(N)n3)n2)cc1	-3.1%	26.7µM*	-16.5%	-16.7%
CCOC(=O)c1sc(Nc2ccc(C)cc2C)nc1C	-0.8%	-0.8%	18.6%	?
CCC(c1nnnn1C(C)(C)C)N1CCN(Cc2ccccc2OC)CC1 (stereo unspecified)	-7.2%	-14.1%	1.2%	2.1%
CCOc1ccc(N(CC)C(=O)C(=O)c2c(C)n(C)c3ccccc23)cc1	·	·	·	-6.8%
CCn1cc(S(=O)(=O)N2CCCC(C(=O)NCc3nn(CC)cc3Cl)C2)c(C)n1 (stereo unspecified)	·	·	·	40.0%
O=C1CCC(C(=O)OCc2c(Cl)cccc2Cl)=NN1	·	·	·	-2.3%
Cc1cc(Br)ccc1NC(=O)CSc1nc2cc([N+](=O)[O-])ccc2o1	·	·	·	17.8µM*
CN1C[C@@H](NC(=O)Nc2ccccc2)C[C@H]1c1nc(-c2ccccc2)no1	·	·	·	28.2µM*
O=C(O)/C=C/c1csc2ccccc12	·	·	·	11.2%
COCc1ccc(C(=O)N2CCCC(C(=O)c3ccc(Cl)cc3C)C2)o1 (stereo unspecified)	0.3%	18.9µM*	?	-26.2%
COc1ccc2ccccc2c1/C=N/N1C(=O)CSC1=S	-2.8%	-22.5%	11.4%	-11.6%
O=C(CC[C@@H]1CNC(=O)[C@@H]2C[C@H](NC(=O)Nc3cccc(Cl)c3)CN12)NCc1cccnc1	·	·	·	44.7µM*
CN(C)CCNc1nc(-c2ccco2)c2c(c1C#N)CC(C)(C)OC2	-3.6%	-9.0%	-5.6%	-6.4%
SMILES	KAT2A inh	PLK1 PBD inh	VDR inh	ALOX12 inh
CCOC(=O)/C=C1\CC(C(=O)OCC)Oc2c(OC)cccc21 (stereo unspecified)	-5.8%	?	79.4µM*	?
CCOc1ccc(N/C=C/C(=O)c2ccc(OC)c(OC)c2)cc1	-4.1%	8.8%	6.7%	0.8%
Cc1cccc(NCc2ccc(O)c3ncccc23)c1C	0.0%	5.97µM*	?	5.62µM*
COC(=O)[C@@H]1Cc2c([nH]c3ccccc23)[C@H]2C[C@H](NCc3cccs3)C[C@@H](c3ccc(F)cc3)N21	·	·	·	5.3%
Cc1cc(CSc2nnc(-c3cccnc3)n2C)no1	·	·	·	10.6%
CCOC(=O)c1ccc(NS(=O)C23CC4CC(CC(C4)C2)C3)cc1 (stereo unspecified)	-1.1%	-9.6%	8.0%	7.08µM*
